# From PubChem BioAssay (NCI)
# This is part of a sample that, as a whole, favours compounds with a hit. Of some 79,000 tested, about 15% had one in any assay. Values without a mark were called inactive. Calls of active or inactive are those of the source. Rule as the data show it: active = growth inhibition above about 70%; inactive = the rest.
# Test: NCI Yeast Anticancer Drug Screen. Data for the mlh1 strain (AID 171);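 also: 0% = growth of vehicle-treated control cultures of the same strain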
# Conditions: S. cerevisiae mlh1 strain growth inhibition, stronger effect = higher value
# Description: Growth inhibition of yeast strains with defined genetic alterations is measured as a screen for potential anti-cancer activity. Selected strains with alterations in DNA damage repair or cell cycle control were exposed to compounds and growth inhibition was measured relative to vehicle treated controls. The strain used in this assay is mlh1
SMILES,growth inhibition (at 1.2 µM) [%],growth inhibition (at 3.7 µM) [%],growth inhibition (at 11.0 µM),growth inhibition (at 33.0 µM),growth inhibition (at 100.0 µM)
CN(C)CCNC(=O)c1cccc2c1Oc1c(cccc1[N+](=O)[O-])O2,15,13,18%,38%,75% (active)
O=C(NNc1ccccc1)C(O)C(O)C(O)C(O)C(O)CO (stereo not given),4,2,22%,44%,91% (active)
CN(C)c1ccc2c(SCC(=O)OCC(=O)[C@@]3(O)CC[C@H]4[C@@H]5CCC6=CC(=O)C=C[C@]6(C)[C@H]5C(=O)C[C@@]43C)c3ccc(N(C)C)cc3nc2c1,-15,-30,46%,86% (active),87% (active)
O=C1C(Br)=C(c2ccccc2)O/C1=C/C(=O)c1ccc(Br)cc1,-2,1,9%,20%,89% (active)
CCC(=O)c1cc(C(=O)C(=S)SC)cc(C(=O)C(=S)SC)c1,0,40,98% (active),96% (active),93% (active)
N#CC(C#N)=NNc1ccc(S(=O)(=O)O)cc1,3,5,5%,11%,41%
O=C1/C(=C/c2ccccc2)CCCC1CN1CCCCC1 (stereo not given),4,16,26%,34%,38%
Nc1ncc(-c2ccc(Br)cc2)s1,-9,-14,-1%,94% (active),97% (active)
